From PubChem
NS1 inh: qHTS Assay for Inhibitors of Influenza NS1 Protein Function. AID 2326, 2010. Potency, µM (titrated, usually from 46.1 µM). hit rate 0.4% among 270,000; calls by dose curve; note: actives are rising curves; nearly all actives have a fitted effect of over 50% in size
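In this qHTS, NS1 from influenza A is expressed in budding yeast, where it slows growth. Cells are switched from glucose to 2% galactose medium (pH 6.0, -URA), treated with compound, and growth recovery is read at OD600.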
Pf growth 48h: Primary qHTS for delayed death inhibitors of the malarial parasite plastid, 48 hour incubation; P. falciparum luciferase growth in erythrocytes, 48 h; AID 504832, 2011; hit rate 5.9% among 310,000; Potency, µM (titrated, usually from 28.7 µM), most hits filed as inhibitors
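In quantitative HTS format, infected erythrocytes bearing luciferase-reporter parasites were treated for a single generation at 37 C. Luminescence after adding detection reagent served as the growth measure.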
SARS PLP yeast: qHTS of Yeast-based Assay for SARS-CoV PLP; S. cerevisiae expressing SARS-CoV PLpro, growth rescue; AID 485353, 2010; hit rate 0.19% among 330,000; Potency, µM (series often up to 32.9 µM), actives largely listed as activators; calls by dose curve; note: nearly all actives have a fitted effect of over 55% in size
Pf growth 96h: Primary qHTS for delayed death inhibitors of the malarial parasite plastid, 96 hour incubation. P. falciparum luciferase reporter growth, 96 h. Potency, µM (series often up to 28.7 µM), hits mostly inhibitors. hit rate 6.9% among 320,000
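96 h incubation, 37 C, 5% CO2, of luciferase-reporter P. falciparum-infected RBCs (2% hematocrit, 0.05% parasitemia final) with test compounds; endpoint luminescence.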
Each line names hits and unclear results; the compound was inactive in the other large screens. Most compounds without a hit are left out; they make up all but 10% or so of the library. Unless noted, calls come from the whole dose curve; as a rule, active = well fitted inhibition curve with a large enough effect; inconclusive = small, poorly fitted or top-dose-only effect, or another doubt; inactive = no such curve, though single readings can be large or run the other way.

CCOC(=O)c1[nH]c(=O)[nH]c1CNc1ccccc1C#N	none
CC(C)CC(N=Cc1c(O)c2ccccc2oc1=O)C(=O)O (stereo unspecified)	none (no result: NS1 inh)
Oc1ccc(C2C(c3ccccc3)=NN=C(c3ccc(Cl)cc3)N2O)c(O)c1 (stereo unspecified)	Pf growth 48h inconclusive, Pf growth 96h 2.6µM
Cc1ccc(C)c(C(=O)CN2C(=O)NC3(CCCCCC3)C2=O)c1	Pf growth 48h inconclusive (no result: NS1 inh)
CCc1ccc(Nc2nnc(SCC(=O)c3c(N)n(C4CC4)c(=O)[nH]c3=O)s2)cc1	Pf growth 96h inconclusive (no result: NS1 inh)
O=C(CN1CCN(S(=O)(=O)c2ccc(Cl)s2)CC1)N1CCOCC1	none
Cc1ccsc1CN(C)C(=O)C(NC(=O)c1cccc(S(=O)(=O)N2CCOCC2)c1)C(C)C (stereo unspecified)	Pf growth 48h 13.1µM, Pf growth 96h inconclusive (no result: NS1 inh)
COc1ccccc1N(CC(=O)NCCSCc1ccccc1)S(=O)(=O)c1ccc(C)cc1	Pf growth 48h inconclusive, Pf growth 96h 2.6µM
CCc1cccc2c3c([nH]c12)[C@@](CC)(CC(=O)O)OCC3	none (no result: NS1 inh, SARS PLP yeast)
CCN(CC)CCNC(=O)c1ccc(NC(=O)c2cccc(S(=O)(=O)Nc3ccc(C)cc3)c2)cc1	Pf growth 48h 0.37µM, Pf growth 96h 1.2µM (no result: NS1 inh)
C=C1C(=O)[C@@]23[C@H](O)C[C@@H]4C(C)(C)CC[C@H](O)[C@@]4(C)[C@@H]2CC[C@@H]1[C@H]3O	Pf growth 48h 15µM, Pf growth 96h inconclusive
Cc1cccc(NC(=O)c2cccc(OC(=S)N3CCOCC3)c2)c1C	Pf growth 96h 1.85µM
Cc1c(C(=O)N2CCCC2)c(S(=O)(=O)N2CCN(c3ccccc3F)CC2)c(C)n1C	none
O=C(Nc1ccc(S(=O)(=O)N2CCOCC2)cc1)C1CC1	Pf growth 96h 4.65µM
Cc1cc(C)n(-c2cc(Cl)ccc2[N+](=O)[O-])n1	none
COC(=O)C1=C(C)N(Cc2ccccc2)C(=NCC(C)C)N[C@H]1c1cccc(F)c1	Pf growth 48h 13µM, Pf growth 96h inconclusive
COc1ccc(C2NC(=O)NC(C)=C2C(=O)OCc2ccc3c(c2)OCO3)cc1OC (stereo unspecified)	Pf growth 48h 4.7µM
COc1cc2cnc(-c3ccccc3)c(-c3cc(OC)c(OC)c(OC)c3)c2cc1OC	Pf growth 48h 10µM, Pf growth 96h 3.7µM (no result: NS1 inh)
CC(=O)OCCNC(=O)c1cc2ccccc2oc1=O	Pf growth 96h 1.7µM
CC(O)CN(CCN(CC(C)O)CC(C)O)CC(C)O (stereo unspecified)	none (no result: NS1 inh, SARS PLP yeast)
O=C(COC(=O)c1ccc(O)cc1)Nc1cc(S(=O)(=O)N2CCOCC2)ccc1Cl	Pf growth 48h inconclusive, Pf growth 96h 4.7µM (no result: NS1 inh)
CCc1cccc2cc3c(N)c(C(=O)Nc4ccc(S(=O)(=O)N5CCCC5)cc4)sc3nc12	Pf growth 48h 12µM, Pf growth 96h inconclusive
N#C/C(=C\c1cccnc1)c1ccc([N+](=O)[O-])cc1	Pf growth 96h 2.6µM
CCC1SC2=NC(C)=C(C(=O)OCC(C)C)C(/C=C/c3ccccc3OC)N2C1=O (stereo unspecified)	Pf growth 48h inconclusive, Pf growth 96h 11.7µM
Cc1ccc(-c2ccccc2)n1-c1ccc(C(=O)O)cc1	none
CCCCCCSc1ccc([C@H]2N[C@@](CC(C)C)(C(=O)OC)[C@H]3C(=O)N(C)C(=O)[C@@H]23)cc1OC	Pf growth 48h 6.6µM, Pf growth 96h 4.7µM (no result: NS1 inh)
CCC(C)(C)n1nnnc1C(c1cc2ccc(OC)cc2[nH]c1=O)N1CCN(C2CCCCC2)CC1 (stereo unspecified)	Pf growth 48h 10µM (no result: Pf growth 96h)
CCCn1c(=O)c2[nH]c(-c3ccc(S(=O)(=O)O)cc3)nc2n(CCC)c1=O	none (no result: SARS PLP yeast)
Cc1cc(C)n(-c2nc(NCC3CCCO3)c3c4c(sc3n2)COC(C)(C)C4)n1 (stereo unspecified)	Pf growth 96h 2.3µM (no result: Pf growth 48h)
Cc1c(C)n(C)c2ccc(C(=O)N3CCN(c4ccccc4)CC3)cc12	Pf growth 96h inconclusive
CCOc1cc(C(=O)Nc2cccc(OCC(=O)N3CCOCC3)c2)cc(OCC)c1OCC	none
O=C(CCN1C(=O)c2ccccc2C1=O)Oc1ccc2ccccc2c1	none
CCOc1cc(/C=N/N=C(N)N)ccc1OCc1ccc(Cl)cc1	Pf growth 48h 1.47µM, Pf growth 96h inconclusive
O=C(OCc1cccc(Cl)c1)c1cc([N+](=O)[O-])ccc1N1CCOCC1	Pf growth 48h inconclusive, Pf growth 96h 12µM (no result: NS1 inh)
Cc1ccc(CS(=O)Cc2ccc(C(=O)NCc3ccc4c(c3)OCO4)o2)cc1 (stereo unspecified)	Pf growth 96h 13µM
CC/C(=C\C1CCCCC1)C(NP(=O)(c1ccccc1)c1ccccc1)c1ccccc1 (stereo unspecified)	Pf growth 48h 9.3µM, Pf growth 96h 6.6µM
O=C(CCc1nc2ccccc2c(=O)[nH]1)N1CCCc2ccccc21	Pf growth 96h inconclusive (no result: NS1 inh)
CN1CCN(c2ccccc2NC(=O)c2ccc(N3CCOCC3)c([N+](=O)[O-])c2)CC1	Pf growth 48h inconclusive
Cc1noc(C)c1CN(C(=S)NC(C)C)c1ccccc1	none
CC(=O)c1cc(F)ccc1OCC(=O)N1CCCc2ccccc21	Pf growth 96h inconclusive
CCOC(=O)c1oc2ccc(S(=O)(=O)N3CCC(C)CC3)cc2c1C	Pf growth 48h inconclusive, Pf growth 96h inconclusive
CC(C)n1ncc2c(C(=O)N3CCN(c4ccc(F)cc4)CC3)cc(-c3ccccc3)nc21	Pf growth 48h 12µM, Pf growth 96h 12µM (no result: NS1 inh)
CCc1ccc(C2C(C(C)=O)=C(C(=O)OC)Nc3nnnn32)cc1 (stereo unspecified)	Pf growth 96h 5.2µM
CN(C)CCNC=C(C(=O)Nc1ccc(Cl)cc1Cl)C(=O)Nc1ccc(Cl)cc1Cl	Pf growth 48h 3.3µM, Pf growth 96h 1.9µM
CC1CCCN(S(=O)(=O)c2ccc(NC(=O)Cc3ccc(S(=O)(=O)N4CCOCC4)s3)cc2)C1 (stereo unspecified)	Pf growth 48h inconclusive, Pf growth 96h 7.4µM (no result: NS1 inh, SARS PLP yeast)
CC(C)N1CCN(Cc2ccc(OC3CCCC3)cc2)CC1CCO (stereo unspecified)	Pf growth 96h 11.7µM
c1ccc2c(N3CCOCC3)nc(N3CCOCC3)nc2c1	Pf growth 48h inconclusive, Pf growth 96h 4.1µM
O=C(N/N=C/c1cc(Br)cc([N+](=O)[O-])c1O)c1ccc(NC(=O)c2ccc(F)cc2)cc1	none
CC1C(C#N)=C(N)OC2=C1C(=O)CC(C)(C)C2 (stereo unspecified)	Pf growth 96h 13µM (no result: Pf growth 48h)
COc1ccccc1NC(=O)NC1(C(=O)NCC2CCCO2)CCCCC1 (stereo unspecified)	none
COc1ccc(NC(=O)c2cc(C)no2)cc1Cl	Pf growth 48h 4.1µM, Pf growth 96h 3.7µM
CC1Oc2ccccc2N(CC(=O)N2CCCC2)C1=O (stereo unspecified)	Pf growth 96h 4.65µM
Cc1cnc(C)c(N2CCN(Cc3nc(-c4cccc(F)c4F)oc3C)CC2)n1	Pf growth 48h inconclusive, Pf growth 96h inconclusive
COc1ccc(C2C(C(=O)OCC3CCCO3)=C(C)NC3=C2C(=O)CC(c2ccco2)C3)cc1O (stereo unspecified)	Pf growth 48h inconclusive, Pf growth 96h 10µM
CC(C)(C)c1ccc(/C=C/C(=O)c2ccc(NC3=NCCCS3)cc2)cc1	Pf growth 48h 17µM, Pf growth 96h inconclusive
CCn1nc(C(=O)OC(C(=O)c2c[nH]c3ccccc23)c2ccccc2)c2ccccc2c1=O (stereo unspecified)	none (no result: Pf growth 96h)
CC1CC(C)CN(S(=O)(=O)CCNC(=O)c2ccccc2)C1 (stereo unspecified)	none (no result: NS1 inh)
COC(=O)[C@H](CCSC)NC(=O)Cn1cnc2c(SC)nc(N)nc21	none (no result: NS1 inh, Pf growth 48h, Pf growth 96h)
[O-][n+]1c2c(nn1-c1ccccc1)/C(=N/O)CCC2	Pf growth 96h inconclusive
COCCN(CC(=O)NCC1CCCO1)C(=O)CCC(=O)Nc1cc(C)on1 (stereo unspecified)	Pf growth 96h 1.7µM
CC(C)Oc1cc(O)c2c(=O)c(-c3ccc(O)cc3)coc2c1	Pf growth 96h 2.9µM
CCc1ccccc1N(C(=O)c1snc(C(N)=O)c1N)C(C(=O)NCC1CCCO1)c1c[nH]c2ccccc12 (stereo unspecified)	Pf growth 48h inconclusive
COc1ccc(OC)c(Nc2nc(-c3sc(NC(=O)CC(C)C)nc3C)cs2)c1	Pf growth 48h 6.6µM, Pf growth 96h 10µM
O=C1C(Cc2ccccc2)NC(=S)N1c1ccccc1 (stereo unspecified)	Pf growth 48h inconclusive
